In the library only some 4.6% were active in any assay of this set; here they are far more common.
D1 ag: activates the human D1 dopamine receptor | P21728 | HEK293 T-REx D1 cells, calcium flux, agonist mode | activation, % at 2 µM | 360,000 tested, 1% active | AID 504660
Target sequence (P21728 whole entry, looked up): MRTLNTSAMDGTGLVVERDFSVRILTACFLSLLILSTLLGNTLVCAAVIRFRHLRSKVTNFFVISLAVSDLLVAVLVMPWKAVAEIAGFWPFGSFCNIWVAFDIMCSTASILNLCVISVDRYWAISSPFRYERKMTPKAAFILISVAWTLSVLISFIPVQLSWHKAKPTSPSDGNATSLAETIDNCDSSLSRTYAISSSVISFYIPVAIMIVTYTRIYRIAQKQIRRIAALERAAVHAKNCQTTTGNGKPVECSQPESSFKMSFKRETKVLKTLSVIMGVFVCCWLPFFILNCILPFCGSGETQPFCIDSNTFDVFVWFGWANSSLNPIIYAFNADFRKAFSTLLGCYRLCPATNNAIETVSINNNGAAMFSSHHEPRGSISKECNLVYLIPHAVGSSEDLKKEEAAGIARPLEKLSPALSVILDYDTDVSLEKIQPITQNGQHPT
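Tetracycline-induced HEK293 TREx D1 cells, force-coupled to calcium signalling, were dye-loaded with a no-wash calcium kit. Compound was pin-added after a 10 s baseline. Fluorescence was read kinetically at 1 cycle/s for 180 s, with calcium rises flagged as agonism.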
TRHR ag: agonists of human TRH receptor; activation, % at 2 µM; AID 493084; P34981; TRHR cells, calcium flux fluo-8, FDSS agonist mode; 360,000 tested, 0.18% active
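TRHR-expressing cells loaded with fluo-8 calcium dye; 23 nL library compound pin-transferred, kinetic FDSS fluorescence (Ex 480/Em 530) recorded about 180 s for agonist-induced calcium release, before a 10 nM TRH EC20 addition for potentiator mode.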
D1 PAM: human D1 dopamine receptor positive modulation. P21728. HEK293 TREx D1 cells, calcium flux, dopamine EC20 potentiation. potentiation, % at 10 µM. 360,000 tested, 0.036% active; in the data active = potentiation above about 30%
TRHR PAM: allosteric enhancers of human TRH receptor. AID 493056. enhancement, % at 2 µM. 360,000 tested, 0.66% active. P34981. TRHR cells, fluo-8 calcium fluorescence, EC20 TRH enhancement; in the data active = enhancement above about 30%
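Enhancer read-out: after compound pinning and an initial kinetic agonist-mode read, an EC20 of TRH (10 nM final) was injected and fluo-8 calcium signal (Ex 480/Em 530) followed at 1 s/cycle for 100 cycles in TRHR-expressing cells.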
D1 antagonist: blocks dopamine activation of the human D1 receptor. 360,000 tested, 3.2% active. activity change, negative = inhibition, % at 10 µM. P21728. HEK293 TREx D1 cells, calcium flux, dopamine EC80; hits give low values; in the data active = activity change below about -30%
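Using tetracycline-induced force-coupled D1 Hek293 cells and a calcium dye, signals were followed for 180 s after compound, then for 180 s after EC80 dopamine, to detect inhibitors.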
Hits are given with their value. Rule as the data show it, unless noted: active = activation above about 30%; inactive = the rest.

How did COC(=O)/C=c1/s/c(=C(\C#N)C(=O)NCc2ccco2)n(-c2ccccc2)c1=O do in these assays?
D1 ag: inactive; TRHR ag: inactive; D1 PAM: inactive; TRHR PAM: inactive; D1 antagonist: -33

What do the screens show for `O=C(CSc1ccc(F)cc1)Nc1ccc(N2CCOCC2)c(Cl)c1`?
D1 ag: inactive; TRHR ag: inactive; D1 PAM: inactive; TRHR PAM: inactive; D1 antagonist: inactive

What do the screens show for `CCOc1cc(C(=O)N2CC(=O)Nc3ccc(F)cc3C2c2ccccc2)cc(OCC)c1OCC` (stereo unspecified)?
D1 ag: inactive; TRHR ag: inactive; D1 PAM: inactive; TRHR PAM: inactive; D1 antagonist: inactive

How did CC1(C(=O)NC(=S)NNC(=O)c2ccncc2)CCCCC1 do in these assays?
D1 ag: 43; TRHR ag: inactive; D1 PAM: inactive; TRHR PAM: inactive; D1 antagonist: inactive

How did Cc1ccc(NC(=O)c2cccc3cccnc23)cc1 do in these assays?
D1 ag: inactive; TRHR ag: inactive; D1 PAM: inactive; TRHR PAM: inactive; D1 antagonist: -31

Results for CCOC(=O)c1ccccc1NC(=O)CSc1nccn1Cc1ccco1 ?
D1 ag: inactive; TRHR ag: inactive; D1 PAM: inactive; TRHR PAM: inactive; D1 antagonist: inactive

How did CCOC(=O)NC(=O)c1cn(Nc2ncc(Cl)cc2C(F)(F)F)c(=O)[nH]c1=O do in these assays?
D1 ag: inactive; TRHR ag: inactive; D1 PAM: inactive; TRHR PAM: inactive; D1 antagonist: -44

Results for Nc1nc(CN2CCN(Cc3ccc4c(c3)OCO4)CC2)nc(Nc2ccccc2)n1 ?
D1 ag: inactive; TRHR ag: inactive; D1 PAM: inactive; TRHR PAM: inactive; D1 antagonist: -47

How did N#Cc1ccc2c(c1)C[C@]1(CCCCN3C(=O)c4ccccc4C3=O)OC3=C(C(=O)OC4(CCCCC4)C3)C2O1 do in these assays?
D1 ag: inactive; TRHR ag: inactive; D1 PAM: inactive; TRHR PAM: inactive; D1 antagonist: inactive

How did Cc1ccc(-c2noc(CN(C3CCCCC3)S(=O)(=O)c3ccc(F)cc3)n2)cc1 do in these assays?
D1 ag: inactive; TRHR ag: inactive; D1 PAM: inactive; TRHR PAM: inactive; D1 antagonist: inactive

How did CCCCN(C)C(=O)c1ccc2c(c1)N(Cc1cccc(F)c1)C(=O)c1ccccc1S2 do in these assays?
D1 ag: inactive; TRHR ag: inactive; D1 PAM: inactive; TRHR PAM: inactive; D1 antagonist: inactive

What do the screens show for `O=S(=O)(Nc1ccc(-c2ccc(N3CCCC3)nn2)cc1)c1cccc(C(F)(F)F)c1`?
D1 ag: inactive; TRHR ag: inactive; D1 PAM: inactive; TRHR PAM: inactive; D1 antagonist: inactive

How did CC(NC(=O)CN1C(=O)NC2(CCc3ccccc32)C1=O)c1ccc2c(c1)OCCO2 (stereo unspecified) do in these assays?
D1 ag: inactive; TRHR ag: inactive; D1 PAM: inactive; TRHR PAM: inactive; D1 antagonist: -42.5

Results for O=C(NCCNC1CCC(c2ccccc2)CC1)c1ccc(F)cc1 (stereo unspecified) ?
D1 ag: 52; TRHR ag: inactive; D1 PAM: inactive; TRHR PAM: inactive; D1 antagonist: -37

What do the screens show for `Cc1sc2ncnc(Sc3ccccc3C(=O)O)c2c1C`?
D1 ag: inactive; TRHR ag: inactive; D1 PAM: inactive; TRHR PAM: 35; D1 antagonist: inactive

What do the screens show for `COc1ccc2cnn(Cc3ccccc3)c(=O)c2c1OC`?
D1 ag: inactive; TRHR ag: inactive; D1 PAM: inactive; TRHR PAM: inactive; D1 antagonist: inactive

What do the screens show for `Cc1cc2c(s1)Nc1ccccc1N=C2N1CCN(C)CC1`?
TRHR ag: inactive; TRHR PAM: inactive; D1 antagonist: -89

What do the screens show for `CCCn1nc(-c2ccccc2)c2nc3ccccc3nc21`?
D1 ag: 70; TRHR ag: inactive; D1 PAM: inactive; TRHR PAM: inactive; D1 antagonist: inactive

How did O=C(Cc1csc(Nc2nc(=S)[nH]c3ccccc23)n1)NCc1ccc(Cl)cc1 do in these assays?
D1 ag: inactive; TRHR ag: inactive; D1 PAM: inactive; TRHR PAM: inactive; D1 antagonist: -97

Results for O=C(CCCOc1ccccc1)Nc1nncs1 ?
D1 ag: inactive; TRHR ag: inactive; D1 PAM: inactive; TRHR PAM: inactive; D1 antagonist: -34.7

What do the screens show for `O=C(c1ccc(S(=O)(=O)N2CCC(c3nc4ccccc4[nH]3)CC2)cc1)N1CCOCC1`?
D1 ag: inactive; TRHR ag: inactive; D1 PAM: inactive; TRHR PAM: inactive; D1 antagonist: -89

Results for O=C(COc1ccc(C(=O)NCc2cccnc2)cc1)Nc1cccc(C(F)(F)F)c1 ?
D1 ag: inactive; TRHR ag: inactive; D1 PAM: inactive; TRHR PAM: inactive; D1 antagonist: inactive

What do the screens show for `COc1ccc(CCNC(=O)COc2ccc(N(C)S(=O)(=O)c3ccc(C)cc3)cc2)cc1`?
D1 ag: inactive; TRHR ag: inactive; D1 PAM: inactive; TRHR PAM: inactive; D1 antagonist: -31.0

How did Cc1ccc2c(c1)c(=O)c(C(=O)c1ccccc1)cn2Cc1ccccc1F do in these assays?
D1 ag: inactive; TRHR ag: inactive; D1 PAM: inactive; TRHR PAM: inactive; D1 antagonist: inactive

What do the screens show for `Cc1cccc2sc(N(Cc3cccnc3)C(=O)CCc3ccccc3)nc12`?
D1 ag: 56; TRHR ag: inactive; D1 PAM: inactive; TRHR PAM: inactive

Results for O=C(c1ccc(Br)o1)N1CCN(Cc2ccc3c(c2)OCO3)CC1 ?
D1 ag: inactive; TRHR ag: inactive; D1 PAM: inactive; TRHR PAM: inactive; D1 antagonist: inactive

Results for O=C(Nc1ccc(Cl)c(Cl)c1)C1CCN(C(=O)c2ccco2)CC1 ?
D1 ag: 40.8; TRHR ag: inactive; D1 PAM: inactive; TRHR PAM: inactive; D1 antagonist: inactive

How did CCc1cccc(Nc2ncnc3onc(-c4ccc(F)cc4)c23)c1 do in these assays?
D1 ag: inactive; TRHR ag: inactive; D1 PAM: inactive; TRHR PAM: inactive; D1 antagonist: inactive

Results for Cc1cccc(NC(=O)c2sc(-n3nc(C)c(CCC(C)C)c3C)nc2C)c1 ?
D1 ag: inactive; TRHR ag: inactive; D1 PAM: inactive; TRHR PAM: inactive; D1 antagonist: inactive

What do the screens show for `COc1ccc(CNC(=O)COC(=O)CO/N=C(\C)c2ccc3c(c2)OCO3)cc1`?
D1 ag: inactive; TRHR ag: inactive; D1 PAM: inactive; TRHR PAM: inactive; D1 antagonist: -33

How did CCN(C(=O)COC(=O)Cc1cccc2ccccc12)C1CCS(=O)(=O)C1 (stereo unspecified) do in these assays?
D1 ag: inactive; TRHR ag: inactive; D1 PAM: inactive; TRHR PAM: inactive; D1 antagonist: inactive

What do the screens show for `COc1ccc(Cn2ccnc2SCC(=O)Nc2ccccc2OC)cc1`?
D1 ag: inactive; TRHR ag: inactive; D1 PAM: inactive; TRHR PAM: inactive; D1 antagonist: inactive

What do the screens show for `CCc1ccc(CNc2ccc3c(c2)ncn3C)cc1`?
D1 ag: inactive; TRHR ag: inactive; D1 PAM: inactive; TRHR PAM: 31; D1 antagonist: inactive
